Compound activity (PubChem)
This is one part of a sample in which hits are shown more often than they occur.
STK33 inh: STK33 kinase inhibitors, primary screen, biochemical, luminescence, ADP-Glo, MBP substrate | 27,000 tested, 0.44% active | Serine/threonine-protein kinase 33 (Homo sapiens), Q9BYT3 | inhibition, % at 12.5 µM; in the data active = inhibition above about 20%
Target sequence (Q9BYT3 whole entry, looked up): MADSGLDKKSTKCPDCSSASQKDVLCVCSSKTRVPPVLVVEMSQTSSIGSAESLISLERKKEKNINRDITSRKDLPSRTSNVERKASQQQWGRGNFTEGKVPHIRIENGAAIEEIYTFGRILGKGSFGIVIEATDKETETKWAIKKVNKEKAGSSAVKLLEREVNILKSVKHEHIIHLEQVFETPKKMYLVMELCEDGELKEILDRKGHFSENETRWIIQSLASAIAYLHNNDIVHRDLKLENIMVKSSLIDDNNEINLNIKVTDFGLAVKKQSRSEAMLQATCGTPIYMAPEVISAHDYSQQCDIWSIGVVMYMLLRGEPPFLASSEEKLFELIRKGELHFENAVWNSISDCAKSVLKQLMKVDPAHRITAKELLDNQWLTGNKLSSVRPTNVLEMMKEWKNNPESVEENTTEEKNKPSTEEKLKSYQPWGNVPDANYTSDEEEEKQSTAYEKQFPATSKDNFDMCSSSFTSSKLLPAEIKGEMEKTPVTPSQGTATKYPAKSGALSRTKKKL
NOMO-1 viab: NOMO-1 AML cell viability reduction, primary screen, STK33 inhibitor project, CellTiter-Glo luminescence; NOMO-1 AML viability, 72 h; inhibition, % (test concentration not listed); 37,000 tested, 7.5% active; AID 2330, 2010; in the data active = inhibition above about 80%
PD-1 reversal: activators reversing PD-1 mediated T-cell inhibition, primary screen, luminescence, primary human CD4 T cells, PD-L1 beads; CellTiter-Glo 96 h; activation, % (concentration not given with the values); 29,000 tested, under 10 active; AID 2316, 2010; call rule not given here;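 also: 0% = median vehicle wells and 100% = positive control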
* hit, by the source's call; . = no result shown.

SMILES	STK33 inh	NOMO-1 viab	PD-1 reversal
O=C1Cc2c([nH]c3ccc(Br)cc23)-c2ccccc2N1	3	89*	5
C[C@@H]1CN([C@@H](C)CO)C(=O)c2cccc(NC(=O)Nc3ccccc3)c2O[C@H]1CN(C)Cc1ccc2c(c1)OCO2	.	89*	-4
C[C@H]1CN([C@@H](C)CO)C(=O)c2cc(NC(=O)Nc3ccccc3)ccc2O[C@H]1CN(C)Cc1ccc(Cl)c(Cl)c1	1	100*	-2
Cc1ccc(S(=O)(=O)N(C)C[C@@H]2Oc3ccc(NC(=O)Nc4ccc(F)cc4)cc3CC(=O)N([C@H](C)CO)C[C@@H]2C)cc1	-6	127*	-1
CCn1ccc(CNC(=O)Nc2ccc(Cl)cc2Cl)n1	-1	24	.
Cc1[nH]n2c(=O)c3c(nc2c1-c1ccccc1)CCC3	.	106*	-1
C[C@@H]1CN([C@H](C)CO)C(=O)c2cc(NS(=O)(=O)c3ccc(Cl)cc3)ccc2O[C@@H]1CN(C)Cc1ccc(-c2ccccc2)cc1	.	109*	-1
N#Cc1c(NC(=O)COc2ccc3c(-c4ccccc4)cc(=O)oc3c2)sc2c1CCC2	-2	96*	.
COc1cc(/C(C)=C/C(C)O)oc(=O)c1C (stereo not given)	-2	17	1
N#Cc1ccccc1CSc1nc(N)cc(=O)[nH]1	1	9	.
Cc1ccc(S(=O)(=O)Nc2ccc3c(c2)CC(=O)N([C@@H](C)CO)C[C@@H](C)[C@@H](CN(C)Cc2ccccc2)O3)cc1	-5	39	1
C=C1C(=O)O[C@@H]2[C@H]3C(CO[C@@H]4O[C@H](CO)[C@@H](O)[C@H](O)[C@H]4O)=CC(=O)C3=C(C)CC[C@@H]12	1	.	.
CC1(C)CC(=O)c2c(SCCOC(=O)c3ccccc3Cl)sc(C#N)c2C1	.	-8	0
C[C@H](CO)N1C[C@H](C)[C@H](CN(C)Cc2ccncc2)Oc2ccc(NC(=O)Nc3ccc(F)cc3)cc2CC1=O	-1	-8	1
Cc1cc(-c2nnc(SCC(=O)c3ccccc3Cl)n2C)no1	-2	34	-9
CCOC(=O)c1c(/N=C/c2ccccc2O)sc(C)c1C	.	23	0
C[C@H]1CN([C@@H](C)CO)C(=O)Cc2cc(NC(=O)Nc3ccc(C(F)(F)F)cc3)ccc2O[C@@H]1CN(C)Cc1ccc(C(=O)O)cc1	-10	0	.
COc1cc(NC(=O)COc2ccc3ccccc3c2Br)c(OC)cc1Cl	2	126*	0
CC(Oc1ccc2ccccc2c1)C(=O)NN (stereo not given)	.	21	1
COc1ccc(C2(CNC(=O)C3COc4ccccc4O3)CCCC2)cc1OC (stereo not given)	-3	-2	.
C[C@H]1CN([C@@H](C)CO)C(=O)c2cc(NC(=O)Nc3ccc(C(F)(F)F)cc3)ccc2O[C@H]1CN(C)S(=O)(=O)c1ccccc1	-3	97*	-1
C[C@@H]1CN([C@@H](C)CO)C(=O)Cc2cc(NS(=O)(=O)c3ccc(F)cc3)ccc2O[C@@H]1CN(C)Cc1ccc(C(=O)Nc2ccccc2N)cc1	.	112*	0
Cc1ccc(NC(=O)Cn2nc(-c3cccc([N+](=O)[O-])c3)c3ccccc3c2=O)c(C)c1	2	60	-9
O=C(O)CC(C(=O)Nc1ccc(Cl)cc1)N1CCCC1 (stereo not given)	4	6	1
COc1ccc(Br)cc1C(Nc1ccccn1)c1cc(Cl)c2cccnc2c1O (stereo not given)	7	114*	.
SMILES	STK33 inh	NOMO-1 viab	PD-1 reversal
O=C(CN1C(=O)CNC1=O)Nc1cccc2ccccc12	-5	-7	1
O=C(COc1ccc(Br)cc1)NCC1CCCO1 (stereo not given)	.	3	0
C[C@H]1CN([C@@H](C)CO)C(=O)Cc2cc(NS(=O)(=O)c3ccc(F)cc3)ccc2O[C@@H]1CN(C)Cc1ccc(Cl)c(Cl)c1	1	57	-2
Cc1ccc(NS(=O)(=O)c2cccc(C(=O)Nc3ccccc3C(=O)O)c2)cc1C	-3	15	2
CCCCC/C=C\C/C=C\CCCCCCCC(=O)OC(CO)CO	-6	37	2
Cc1ccc(N(CC(N)=O)S(=O)(=O)c2ccc(F)cc2)cc1	2	-26	1
COc1cc(O)c2c(c1)O[C@H](c1ccc(O)c(O)c1)[C@@H](O)C2=O	6	.	.
C=CCNC(=O)[C@@H]1[C@H]2C(=O)O[C@H](c3ccccc3)[C@H](c3ccccc3)N2[C@H](c2ccccc2OCCO)[C@@]12C(=O)Nc1ccc(C#CCC(C(=O)OC)C(=O)OC)cc12	14	.	.
